Screening results from PubChem.
A selection: hits, their analogues and other compounds. The true share with any hit is near 2.9%.
S1P4 antag: S1P4 receptor antagonists, primary screen, cell-based; S1P4-expressing cells, antagonist mode, reporter read-out; inhibition, % at 4.98 µM; actives 0.26% (n = 220,000); AID 1510, 2009; in the data active means inhibition above about 29%;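 further: 0% = wells stimulated with agonist and 100% = vehicle wells without agonist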
Target sequence (O95977 whole entry, looked up): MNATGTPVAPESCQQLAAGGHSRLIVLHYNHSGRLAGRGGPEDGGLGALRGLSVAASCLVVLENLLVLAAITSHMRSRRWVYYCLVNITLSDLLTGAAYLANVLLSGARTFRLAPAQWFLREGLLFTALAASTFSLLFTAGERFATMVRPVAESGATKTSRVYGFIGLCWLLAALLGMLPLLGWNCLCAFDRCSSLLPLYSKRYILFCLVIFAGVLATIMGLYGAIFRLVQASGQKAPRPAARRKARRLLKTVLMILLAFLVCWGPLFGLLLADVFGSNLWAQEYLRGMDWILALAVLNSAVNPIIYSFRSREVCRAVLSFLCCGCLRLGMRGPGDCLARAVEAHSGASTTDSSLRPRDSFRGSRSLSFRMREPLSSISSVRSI
HSF-1 act: HSF-1 activators, primary screen, NIH3T3-HGL cells, MG132 stress, luminescence, single point; NIH3T3-HGL HSF-1 luciferase reporter, 8 h; 100% = twice DMSO control signal; activation, % at 9 µM; actives 1.7% (n = 300,000); AID 504408, 2011;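 active means mean replicate activation of at least 50% with a set share of replicates each reaching 50%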;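 further: 0% = median of the neutral control wells and 100% = twice that signal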
S1P3 antag: S1P3 receptor antagonists, primary screen, cell-based; Sphingosine 1-phosphate receptor 3 (Homo sapiens), Q99500; actives 0.27% (n = 170,000); inhibition, % at 4.98 µM; CHO S1P3 NFAT-BLA reporter, FRET fluorescence, antagonist mode;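 active means inhibition above the plate cutoff, the mean inhibition of test wells on that plate plus 3 SD, cut at about 28% in these data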;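 further: cells challenged with S1P at its EC80 of 0.8 µM; blue over green emission ratio from cleaved BLA substrate after 4 h stimulation; 0% = S1P-stimulated wells and 100% = unstimulated DMSO-only wells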
HSF1 inhib: HSF1 inhibitors in luciferase reporter cells, primary screen, cell-based, NIH3T3, luminescence; actives 0.77% (n = 300,000); activity change, negative = inhibition, % at 7.5 µM (by protocol); NIH3T3-HGL HSE-luciferase, MG132-induced, luminescence 8 h; active compounds read low;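 active means more than half of replicate wells show activity change below -50%, luminescence cut by over half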;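 further: luciferase reports HSF-1 transcriptional activity via heat shock element; 0% = median of DMSO wells and -100% = zero luminescence signal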
Hsp70 act: Hsp70 transcriptional activators, primary screen, cell-based, HeLa, Hsp70 promoter luciferase, luminescence, 10 µM; actives 0.04% (n = 200,000); HeLa Hsp70 promoter luciferase reporter; scaled: vehicle 0, proteasome-inhibitor control 100%; AID 1203, 2008; activation, % at 10 µM;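 active means activation above the mean across all tested compounds plus 3 SD, cutoff set per campaign, cut at about 5.5% in these data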;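 further: 100% = MG132 at 30 µM as the positive control and 0% = DMSO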
S1P4 ag: S1P4 receptor agonists, primary screen, cell-based; S1P4-expressing cell line, agonist reporter assay; activation, % at 4.98 µM; Sphingosine 1-phosphate receptor 4 (Homo sapiens), O95977; actives 0.35% (n = 220,000); in the data active means activation above about 11%;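 further: 0% = DMSO vehicle and 100% = reference agonist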
* = called active by the depositor; / = not tested or not shown.

SMILES | S1P4 antag | HSF-1 act | S1P3 antag | HSF1 inhib | Hsp70 act | S1P4 ag
Fc1ccc(CSc2nnc(-c3cnccn3)n2Cc2ccco2)cc1 | -23 | 30 | -5 | 19 | 0 | 0
Cc1cc(NC2CCCC2)n2ncc(-c3ccccc3)c2n1 | / | -74 | / | -67* | / | /
O=C(/C=C/c1ccc(Cl)cc1Cl)N(Cc1ccccc1)C1CCS(=O)(=O)C1 (stereo not given) | -20 | 52* | 3 | 20 | 1 | 1
Cc1c(/C=N\NC(=O)C2COc3ccccc3O2)c2ccccc2n1C (stereo not given) | -4 | -18 | 11 | -19 | 0 | 2
CCSc1nnc([C@H](Cc2ccccc2)NC(=O)OC(C)(C)C)o1 | -12 | 5 | / | -6 | 0 | 3
COc1cccc(-c2nnc(-c3ccc(C)o3)o2)c1 | -3 | 63* | / | 28 | 0 | 1
C=CCn1c(SCC(=O)NC2CCCC2)nc2scc(-c3ccco3)c2c1=O | -19 | 61* | -54 | 13 | 0 | 2
O=C(NC1CCCCC1)C(c1cccs1)N(C(=O)Cc1c[nH]c2ccccc12)c1ccc(F)cc1 (stereo not given) | 17 | 51* | / | 39 | 0 | -1
O=C(OCn1ncc(Cl)c(Cl)c1=O)c1cccc(C(F)(F)F)c1 | 34* | 31 | / | 21 | 1 | -4
O=C(/C=C/c1ccc([N+](=O)[O-])cc1)Nc1cccnc1 | 20 | 54* | / | 21 | 0 | 2
COc1ccc2[nH]c(C(=O)N3CCC(CO)(Cc4cccc(C(F)(F)F)c4)CC3)c(C)c2c1 | / | 12 | / | 1 | / | /
COc1ccc(-c2cc3ccc(O)cc3oc2=O)cc1OC | / | 14 | / | -2 | / | /
Cc1ccc(NC(=O)C2CCN(S(=O)(=O)c3ccc(N4CCCC4=O)cc3)CC2)cc1Cl | / | -1 | / | -11 | / | /
Cc1nc2ccccc2nc(C)c1=NOCc1ccccc1Cl | -9 | 55* | 5 | 22 | 0 | 0
CCN(CC)CC#CCC(C)(c1ccccc1)c1ccccc1 | 3 | 4 | / | 4 | 0 | 1
Oc1c(C(c2cccs2)N2CCN(c3ccccc3)CC2)ccc2cccnc12 (stereo not given) | -9 | / | / | / | 1 | 2
CCC(CC)C(=O)Nc1cccc(-c2nc3ccccc3o2)c1 | -18 | -43 | 61* | -30 | 0 | -1
COc1ccc(NC(C)c2cc(Cl)ccc2O)cc1 (stereo not given) | 3 | 7 | 63* | -6 | 0 | -2
COc1cccc(C(=O)O/N=C(\N)c2ccccn2)c1 | / | -89 | / | -87* | / | /
CCc1nc(NC(=O)Cc2csc(C)n2)sc1C(=O)OC | / | -1 | / | 6 | / | /
Cc1nn(C)cc1C(=O)/C=C/c1ccc([N+](=O)[O-])cc1 | 10 | 61* | -6 | 22 | 0 | 1
Cc1ccc(-c2nnnn2-c2ccccc2C(=O)O)cc1 | / | -2 | / | -1 | / | /
Cc1ccc(-c2nc3cc(N)ccc3o2)cc1 | 0 | 4 | -31 | 10 | 0 | 0
CCN(CC)S(=O)(=O)c1ccc(N2CCOCC2)c(NC(=O)c2cc3ccccc3oc2=O)c1 | / | 69* | / | 27 | / | /
Cc1cc(OCc2nc(-c3cccs3)no2)cc(C)c1Cl | -22 | 17 | / | 18 | 1 | 1
SMILES | S1P4 antag | HSF-1 act | S1P3 antag | HSF1 inhib | Hsp70 act | S1P4 ag
C=CCc1cccc2cc(C(=O)NNC(=O)CC#N)c(=O)oc12 | 5 | -14 | -5 | -4 | / | 0
S=C1NC2=C(CCC/C2=C\c2ccccc2)C(c2ccccc2)N1 (stereo not given) | -16 | 11 | 7 | 8 | 0 | 1
C/C(=N/NC(=O)c1ccc(C)s1)c1ccncc1 | / | 5 | / | 3 | / | /
COc1ccc(OC)c(/C=N/Nc2nncn2/N=C/c2cc(OC)ccc2OC)c1 | 3 | 81* | -15 | 38 | 0 | -1
COCCOC(=O)C1=C(C)NC(C)=C(C(=O)OCCOC)C1/C=C/c1ccccc1OC | 5 | 77* | -16 | 47 | / | 1
COc1cccc(NC(=O)Cn2c3ccccc3c3nc4n(c(=O)c32)CCCS4)c1 | / | 5 | / | 7 | / | /
Cc1ccc(Cl)cc1NC(=O)C1COc2ccccc2O1 (stereo not given) | / | -73 | / | -64* | / | /
Cc1ccc(N=C(NOCc2ccc(Cl)cc2Cl)c2nonc2N)c(C)c1 | -7 | 59* | / | 19 | 0 | 3
Cc1cccc(NC(=O)CSc2nc(N)cc(N)n2)c1 | -25 | -7 | / | 12 | 0 | -2
COc1ccc(-n2c(C)c(C)c3c(N)ncnc32)cc1 | / | -69 | / | -57* | / | /
O=C(Nc1cccc(C(F)(F)F)c1)Nn1cnnc1 | / | 33 | / | 15 | / | /
COC(=O)c1ccccc1NC(=O)c1nc(S(=O)(=O)Cc2ccccc2)ncc1Cl | / | 28 | / | 27 | / | /
C=CCOc1ccc(/C=N/Nc2ccccn2)cc1OC | -12 | 66* | -16 | 29 | 0 | 0
Cc1cccc(S(=O)Cc2ccc(C(=O)N3CCN(C(=O)c4ccco4)CC3)o2)c1 (stereo not given) | / | 5 | / | 3 | / | /
O=C(Cc1ccc(S(=O)(=O)N2CCOCC2)s1)NCCc1ccc(F)cc1 | / | 5 | / | 3 | / | /
COCCOCCn1c(/C=C/c2ccccc2)nc2ccccc21 | -5 | 60* | -5 | 32 | 0 | 0
CC1=C(C(=O)N2CCOCC2)C(c2c(C)cc(C)cc2C)NC(=S)N1 (stereo not given) | 7 | 95* | -10 | 64 | 0 | 1
CCOC(=O)C(Nc1ccc2ccccc2c1)C(=O)OCC | -15 | 59* | -5 | 42 | 0 | 0
COc1cccc(-c2nnc3n2N=C(C(C)(C)C)CS3)c1 | 4 | -66 | / | -63* | 0 | 4
COc1ccc(CCNC(=O)C2CCN(c3nccc(C)n3)CC2)cc1 | 11 | 0 | -12 | -3 | 0 | 0
Cc1ccccc1NC(=O)COC(=O)CCc1nc2ccccc2c(=O)[nH]1 | -7 | -1 | 4 | 4 | 0 | 1
O=C(COc1cc(Cl)c(Cl)cc1Cl)Nc1cccc(O)c1 | -10 | 87* | -17 | 55 | / | -1
Oc1cccc(N2Cc3ccccc3C2)c1 | / | 20 | / | -8 | / | /
CC(=O)NCC(=O)NNC1CC(=O)N(c2cccc(Cl)c2)C1=O (stereo not given) | -1 | -9 | -1 | -9 | / | 1
COC(=O)c1cccc(Cn2c(Cl)c(/C=N/Nc3ccccc3C)sc2=O)c1 | 3 | 151* | -12 | 155 | 0 | 0
COc1ccc(S(=O)(=O)NC(CC(=O)NCCc2ccc(OC)c(OC)c2)c2ccco2)cc1 (stereo not given) | -20 | 9 | 94* | 2 | 0 | 0
COc1ccc(Nc2ncnc3sc(-c4ccccc4)cc23)cc1 | 6 | -78 | / | -71* | 0 | -3
